High-throughput results: PubChem, several laboratories
esBAF inh: SWI/SNF esBAF complex inhibition. mouse ES cells, Bmi1-luciferase knock-in reporter, 24 h; 100% = twice the neutral-well signal. reporter increase, % at 12.5 µM. 350,000 compounds, 2% hits. AID 602393; in the data active means activation above about 40%;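 further: 0% = median of the plate's neutral control wells and 100% = double that signal; a rise in the Bmi1 reporter signal indicates esBAF inhibition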
Wnt act: activators of Wnt/beta-catenin signaling. Wnt/beta-catenin reporter cell assay, activator, plate reader. activation, % at 9.35 µM. 300,000 compounds, 1.2% hits; in the data active means activation above about 30%, passing the limit was not always enough;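 further: 0% = neutral control wells and 100% = positive control wells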
AHR act: activates the human aryl hydrocarbon receptor; P35869; AHR-responsive luciferase reporter cells, luminescence; activation, % at 5 µM; 320,000 compounds, 2.5% hits; AID 2796; in the data active means activation above about 47%;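 further: 0% = vehicle wells and 100% = reference agonist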
Target sequence (P35869 whole entry, looked up): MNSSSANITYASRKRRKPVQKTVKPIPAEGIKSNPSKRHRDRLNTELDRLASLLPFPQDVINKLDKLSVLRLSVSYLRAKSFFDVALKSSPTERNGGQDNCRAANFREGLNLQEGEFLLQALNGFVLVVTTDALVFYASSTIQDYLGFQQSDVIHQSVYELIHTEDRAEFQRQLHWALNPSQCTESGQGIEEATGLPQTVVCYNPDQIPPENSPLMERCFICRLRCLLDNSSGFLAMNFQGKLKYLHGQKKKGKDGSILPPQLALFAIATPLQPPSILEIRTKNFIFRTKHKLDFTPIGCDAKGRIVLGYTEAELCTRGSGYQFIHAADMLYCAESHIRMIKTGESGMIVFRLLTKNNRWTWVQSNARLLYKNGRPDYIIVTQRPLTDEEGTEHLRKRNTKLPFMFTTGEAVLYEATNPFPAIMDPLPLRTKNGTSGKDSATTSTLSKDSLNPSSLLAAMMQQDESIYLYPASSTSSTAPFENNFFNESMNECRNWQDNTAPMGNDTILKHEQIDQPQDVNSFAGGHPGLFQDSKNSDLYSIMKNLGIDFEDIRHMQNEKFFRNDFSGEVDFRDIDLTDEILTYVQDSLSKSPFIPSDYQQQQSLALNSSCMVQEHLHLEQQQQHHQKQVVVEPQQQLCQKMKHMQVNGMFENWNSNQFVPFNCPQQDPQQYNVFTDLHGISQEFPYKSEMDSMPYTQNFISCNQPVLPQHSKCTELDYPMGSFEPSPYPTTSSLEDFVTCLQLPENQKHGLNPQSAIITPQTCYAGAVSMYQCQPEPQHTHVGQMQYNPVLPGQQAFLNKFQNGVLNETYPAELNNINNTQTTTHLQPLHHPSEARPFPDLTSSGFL
MITF TRPM1 HTS: increases MITF-driven TRPM1 promoter luciferase signal; AID 588334; SK-MEL-5 TRPM1-promoter luciferase, 24 h; % of positive control, neutral wells = 0; 300,000 compounds, 0.75% hits; activation, % at 12.5 µM;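 active means mean activation of at least 80% with every replicate also reaching 80%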;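 further: 0% = neutral control wells and 100% = parthenolide positive control wells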
FXN GAA850 act: increases GAA850 frataxin promoter reporter activity; 360,000 compounds, 0.56% hits; activation, % at 6 µM; HEK293 lucGAA850 FXN promoter luciferase reporter, 24 h; percent of 10 µM SAHA response; AID 540364;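 active means activation above the average of all compounds screened plus 3 SD, cutoff fixed separately per campaign, cut at about 7.5% in these data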;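 further: 0% = DMSO wells and 100% = 10 µM SAHA wells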
GAA30 counter: activates GAA30 frataxin promoter, counter-screen for GAA850 activators. shares compounds with FXN GAA850 act. HEK293 lucGAA30 FXN promoter luciferase, 24 h; DMSO = 0%, 5 µM ipriflavone = 100%. activation, % at 6 µM. 1,900 compounds, 66% hits;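 active means mean activation above the mean of solvent-only control wells plus 3 SD, cut at about 22% in these data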;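 further: counterscreen of GAA850 promoter hits where activity marks nonselective or luminescence artifacts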
GAA850 confirm: confirmation of GAA850 frataxin (FXN) promoter activators; shares compounds with FXN GAA850 act; HEK293 lucGAA850 FXN promoter luciferase reporter, 24 h; 100% = activation by SAHA; activation, % at 6 µM; 1,900 compounds, 86% hits; AID 588351;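 active means mean activation above a set limit taken from the primary screen, cut at about 8% in these data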;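 further: 0% = DMSO wells and 100% = 10 µM SAHA wells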
Starred values were filed as active, the others as inactive; ? = inconclusive; · = no result given. The list is not random: actives were taken first. Their share in the collection is about 4.2%.

SMILES	esBAF inh	Wnt act	AHR act	MITF TRPM1 HTS	FXN GAA850 act	GAA30 counter	GAA850 confirm
CCc1ccc(-c2cn(C3CCCCC3)c(=S)[nH]2)cc1	·	1.8	62.5*	19.9	8.0*	58.2*	24.3*
C=C(C)C(=O)Oc1ccc(N=Nc2ccc(C)cc2)ccc1=O	-40.9	-4.0	·	·	10.5*	59.0*	40.4*
NC(=O)c1ccsc1NC(=O)CSc1ccccc1F	74.6*	24.9	5.0	61.2	8.2*	89.4*	27.0*
COc1ccc(NC(=O)c2ccc(Br)o2)cc1	·	?	3.4	78.4	4.3	·	·
CCCNC(=O)Nc1ccc2c(c1)C(=O)N(C)C[C@@H](OC)[C@H](C)CN(C(=O)C1CCC1)[C@H](C)CO2	-3.8	·	·	·	·	·	·
COc1ccc(-c2csc(N3C(=N)SCC3=O)n2)cc1	-13.3	·	10.0	5.5	10.4*	95.8*	28.4*
C=CCNC(=O)c1c(Br)cnn1-c1ccc(C)cc1	·	16.9	32.8	34.6	8.2*	104.7*	33.0*
O=C(Nc1ccc(N2CCOCC2)c(Cl)c1)c1ccc([N+](=O)[O-])o1	·	-25.3	·	-63.2	11.2*	117.6*	56.0*
CCCNC(=O)c1oc2ccc3c(c2c1C)C=CC(C)(C)O3	55.6*	38.4*	26.7	105.0*	10.1*	91.2*	40.6*
Cc1cc(O)c(NC(=O)c2ccc(Br)o2)cc1C	67.0*	?	38.3	54.5	9.3*	90.7*	27.4*
O=C(C[C@H]1C=C[C@H](NC(=O)c2ccc(F)cc2)[C@@H](CO)O1)NCCc1ccccc1	6.3	·	·	·	·	·	·
COc1cc2sc3cc(NCCCN4CCOCC4)ccc3c(=O)c2cc1OC	54.6*	13.6	7.8	37.9	9.8*	114.2*	37.0*
Cc1cc(C)c2nc(NC(=O)C3CC(=O)N(Cc4ccco4)C3)sc2c1 (stereo unspecified)	-4.6	-2.2	25.6	4.1	1.8	·	·
Cc1ccc(-c2cc(C(=O)Nc3nccs3)c3ccccc3n2)c(C)c1	·	-2.5	45.7	-1.0	-0.5	·	·
CC(C)c1nc(C(N)=O)c2[nH]c(=O)n(-c3ccc(F)cc3)c2n1	-9.8	-5.6	10.9	·	1.4	·	·
O=C(Nc1nnc(CCc2ccccc2)s1)c1ccco1	23.0	11.7	1.0	21.9	4.4	·	·
FC(F)(F)c1cc(Cl)c2nnc(-c3cccnc3)n2c1	·	-0.1	-0.1	3.8	-0.3	·	·
Cc1cccc(/C=N\Nc2cn[nH]c(=O)c2Cl)c1	8.4	·	2.1	-4.7	21.9*	65.7*	24.2*
C[C@@H]1CN([C@H](C)CO)C(=O)Cc2cc(NS(=O)(=O)c3ccc(Cl)cc3)ccc2O[C@H]1CN(C)C(=O)Nc1ccccc1	0.5	·	·	·	·	·	·
Cc1ccc(NCC(=O)N/N=C\C(Br)=C\c2ccccc2)cc1	54.6*	4.0	17.0	-5.4	13.3*	15.0	10.7*
CC(C)C(NC(=O)OCc1ccccc1)C(=O)O (stereo unspecified)	-9.8	3.9	0.4	5.8	-1.1	·	·
CCCNC(=O)[C@@H]1[C@@H](CO)[C@@H]2Cn3c(ccc(-c4cccc(F)c4)c3=O)[C@@H]2N1C(C)=O	1.8	·	·	·	·	·	·
Cc1ccc(O)c(NC2=C(Cl)C(=O)N(Cc3ccccc3)C2=O)c1	·	-1.4	·	-10.4	8.1*	21.3	12.4*
O=C(COC(=O)Cn1cnc2ccccc21)Nc1ccc2c(c1)C(=O)c1ccccc1C2=O	·	59.2*	13.6	27.1	8.7*	108.0*	46.2*
CC(C)(C)c1cc(C(=O)N/N=C/c2ccco2)n[nH]1	·	·	14.7	50.1	8.3*	72.7*	28.6*
SMILES	esBAF inh	Wnt act	AHR act	MITF TRPM1 HTS	FXN GAA850 act	GAA30 counter	GAA850 confirm
N#Cc1sc2nc(N3CCCCC3)c3c(c2c1N)CCCC3	-3.9	·	1.4	10.4	7.6*	17.7	17.3*
CC(C)NC(=S)N(C)C1(c2ccccc2Cl)CCCCC1=O (stereo unspecified)	·	-1.6	-0.3	6.4	2.7	·	·
CCCn1c(SCc2ccc(Cl)cc2)nc2c1c(=O)[nH]c(=O)n2C	2.7	-2.5	-4.5	·	9.3*	10.4	14.7*
COc1cccc(NC(=O)c2ccc3c(c2)CCCC3)c1	26.8	-0.5	-3.8	45.6	4.9	·	·
COc1ccccc1NC(=O)N1C[C@@H](O)COC[C@@H]2O[C@@H](CC(=O)NCCc3ccncc3)CC[C@H]21	-3.4	·	·	·	·	·	·
COc1ccc2[nH]c(C(=O)N/N=C/c3ccccc3OC)cc2c1	-4.9	1.1	7.9	-6.9	-5.3	·	·
O=C(C1CCCCC1)N1C[C@@H]2[C@H](c3ccccc31)[C@@H](CO)N2Cc1ccccc1Cl	4.3	·	·	·	·	·	·
O=C(NC1Cc2ccccc2C1)[C@@H]1[C@@H](CO)[C@@H]2Cn3c(cccc3=O)[C@H]1N2Cc1ccccc1F	-1.1	·	·	·	·	·	·
CCCCn1cnc2c(SCc3ccc(Br)cc3)nc(N)nc21	7.2	2.5	·	40.8	7.8*	29.3*	18.0*
O=C(Nc1ccc2ncccc2c1)c1ccccc1	-4.8	-1.2	6.4	-10.4	-1.0	·	·
CN(C)C(=O)C[C@H]1C[C@@H]2c3cc(NC(=O)C4CCC4)ccc3O[C@@H]2[C@H](CO)O1	0.8	·	·	·	·	·	·
CC1CCN(c2nnc(NC(=O)Cn3c(=O)oc4ccccc43)s2)CC1	-10.6	-3.2	0.4	·	15.3*	8.5	2.1
CCOC(=O)N/N=C/c1c(C)nn(-c2ccccc2Cl)c1Cl	·	·	31.2	53.8	8.2*	92.9*	34.4*
C[C@@H]1CCCCO[C@@H](CN(C)S(=O)(=O)c2cn(C)cn2)[C@H](C)CN([C@@H](C)CO)C(=O)c2cc(NS(C)(=O)=O)ccc2O1	-1.6	·	·	·	·	·	·
c1cc(-c2n[nH]c(-c3ccncc3)n2)ccn1	-8.0	-0.1	3.1	·	0.1	·	·
C/C=C/Cn1c(SCc2ccc(Cl)cc2)nc2c1c(=O)[nH]c(=O)n2C	1.3	·	3.8	23.7	10.6*	17.1	16.7*
CN1c2ccc(-c3ccccc3F)cc2[C@@H]2[C@@H](CCN2C(=O)Nc2ccc(F)cc2)[C@@H]1CO	10.3	·	·	·	·	·	·
CCOc1nc(C)ccc1-c1noc(-c2ccco2)n1	26.3	5.8	-2.1	40.2	7.7*	53.4*	18.1*
CCCC(=O)N1CCN(c2ccc(NC(=O)c3ccc([N+](=O)[O-])o3)cc2Cl)CC1	·	-21.7	·	-90.2	7.9*	19.6	24.5*
O=C(CCl)Nc1ccc(N2CCCCCC2)cc1	9.4	2.0	-1.6	10.3	7.7*	10.1	29.4*
Cc1ccccc1-c1ccc(C(=O)Nc2cccc(F)c2)o1	45.1*	26.6	20.9	52.6	7.7*	57.3*	17.3*
COc1ccc(/C=N/NC(=O)C(C)n2nnc3ccccc32)cc1OC (stereo unspecified)	-6.0	·	6.5	11.8	8.5*	20.4	10.8*
COc1ccccc1NC(=O)CNC(=O)c1ccccc1	5.1	·	6.7	-3.0	0.3	·	·
